Assay [1] relates to Plasmodium falciparum Sir2 (PF13_0152, Sir2A). Briefly: Plasmodium falciparum Sir2A binding compounds – biochemical, small-molecule microarray, 635 nm fluorescence, primary screen (AID 1098).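 Further: score merges spot fluorescence intensity with its signal-to-noise ratio.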 The conditions noted are these: fluorescence 635 nm, higher = more signal.
The nature of assay [2]: probe aDKK1 binding to arrayed compounds – biochemical, biotinylated probe, 635/667 nm fluorescence, primary screen (AID 1099).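 Further: score merges 667nm spot fluorescence with signal to noise across triplicate slides; reference of the scale not given here.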 The following applies: small-molecule microarray, higher = more signal.
Assay [3] in a line: probe aCHRDL2 binding to arrayed compounds – biochemical, biotinylated probe, 635/667 nm fluorescence, primary screen (AID 1100). The conditions noted are these: small-molecule microarray, higher = more signal.
Assay [4] in a line: change in splice reporter luminescence, either direction, cell-based, HEK293, spliceosome inhibition project, primary screen (AID 1101).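 Further: HEK293 cells carrying a splicing-competent luciferase reporter gene; test concentration not given here.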 The conditions noted are these: HEK293 splicing luciferase reporter, 24 h, higher = more signal, called active from +8 up or from −8 down. (A reporter such as luciferase makes a cellular process visible.)
Assay [5] deals with Fibroblast growth factor 10 (Homo sapiens) (UniProt O15520). Briefly: compounds binding fibroblast growth factor 10 – biochemical, small-molecule microarray, 635 nm fluorescence, primary screen (AID 1102). The conditions noted are these: FGF10 binding, fluorescence 635 nm, higher = more signal.
Assay [6] has as its system glycogen synthase kinase-3 (GSK3A per assay name; protocol says GSK3B). The assay is described as follows: compounds binding glycogen synthase kinase-3 – biochemical, small-molecule microarray, 635 nm fluorescence, GSK3A, primary screen (AID 1103). Further: the record names both GSK3A and GSK3B. The conditions noted are these: fluorescence 635 nm, higher = more signal.
Assay [7] concerns the target Epidermal growth factor receptor (Homo sapiens) (UniProt P00533). Briefly: compounds binding epidermal growth factor receptor – biochemical, small-molecule microarray, 635 nm fluorescence, primary screen (AID 1104).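 Further: score merges 667 nm emission intensity with spot signal to noise over triplicate slides.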 The following applies: EGFR binding, higher = more signal.
For assay [8], the target named is Follistatin-related protein 3 (Homo sapiens) (UniProt O95633). The assay is described as follows: compounds binding follistatin-related protein 3 – biochemical, small-molecule microarray, 635 nm fluorescence, primary screen (AID 1105).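 Further: score merges emission near 667 nm and signal to noise per printed spot across three slides.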 The following applies: FSTL3 binding, higher = more signal.
For assay [9], the target named is Dickkopf-related protein 1 (Homo sapiens) (UniProt O94907). The assay is described as follows: small molecules binding DKK1 protein – biochemical, small-molecule microarray, 635 nm fluorescence scan, primary screen (AID 1106).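 Further: score merges emission near 667 nm with signal to noise over three replicate slides.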 The following applies: higher = more signal.
Assay [10] concerns Inhibin beta A chain (activin A). Briefly: small molecules binding activin A – biochemical, small-molecule microarray, 635 nm fluorescence scan, primary screen (AID 1107).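 Further: mouse activin A protein probed at 4.33 µg/mL on printed slides; score merges bound-protein fluorescence near 667 nm with spot signal-to-noise.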 The following applies: INHBA, higher = more signal.

This passage reports composite z-score and z-score results from PubChem BioAssay.

The source made the active and inactive calls.

Chain of Dickkopf-related protein 1 (Homo sapiens) (O94907 whole entry, looked up): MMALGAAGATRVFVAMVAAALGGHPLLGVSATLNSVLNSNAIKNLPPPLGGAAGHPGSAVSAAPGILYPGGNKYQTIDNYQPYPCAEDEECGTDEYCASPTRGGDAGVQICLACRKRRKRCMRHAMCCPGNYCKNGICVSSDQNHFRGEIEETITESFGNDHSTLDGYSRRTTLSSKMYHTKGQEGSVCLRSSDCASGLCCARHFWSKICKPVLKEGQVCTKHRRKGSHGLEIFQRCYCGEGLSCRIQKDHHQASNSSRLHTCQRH
Chain of Follistatin-related protein 3 (Homo sapiens) (O95633 whole entry, looked up): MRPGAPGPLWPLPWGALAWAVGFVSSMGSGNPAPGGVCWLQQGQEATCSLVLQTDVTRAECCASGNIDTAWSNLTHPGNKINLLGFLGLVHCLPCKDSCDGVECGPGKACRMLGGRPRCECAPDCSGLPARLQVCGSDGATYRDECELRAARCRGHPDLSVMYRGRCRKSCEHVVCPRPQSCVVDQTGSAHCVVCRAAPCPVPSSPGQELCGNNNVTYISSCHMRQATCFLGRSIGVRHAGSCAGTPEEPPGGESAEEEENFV
Chain of Epidermal growth factor receptor (Homo sapiens) (P00533 whole entry, looked up): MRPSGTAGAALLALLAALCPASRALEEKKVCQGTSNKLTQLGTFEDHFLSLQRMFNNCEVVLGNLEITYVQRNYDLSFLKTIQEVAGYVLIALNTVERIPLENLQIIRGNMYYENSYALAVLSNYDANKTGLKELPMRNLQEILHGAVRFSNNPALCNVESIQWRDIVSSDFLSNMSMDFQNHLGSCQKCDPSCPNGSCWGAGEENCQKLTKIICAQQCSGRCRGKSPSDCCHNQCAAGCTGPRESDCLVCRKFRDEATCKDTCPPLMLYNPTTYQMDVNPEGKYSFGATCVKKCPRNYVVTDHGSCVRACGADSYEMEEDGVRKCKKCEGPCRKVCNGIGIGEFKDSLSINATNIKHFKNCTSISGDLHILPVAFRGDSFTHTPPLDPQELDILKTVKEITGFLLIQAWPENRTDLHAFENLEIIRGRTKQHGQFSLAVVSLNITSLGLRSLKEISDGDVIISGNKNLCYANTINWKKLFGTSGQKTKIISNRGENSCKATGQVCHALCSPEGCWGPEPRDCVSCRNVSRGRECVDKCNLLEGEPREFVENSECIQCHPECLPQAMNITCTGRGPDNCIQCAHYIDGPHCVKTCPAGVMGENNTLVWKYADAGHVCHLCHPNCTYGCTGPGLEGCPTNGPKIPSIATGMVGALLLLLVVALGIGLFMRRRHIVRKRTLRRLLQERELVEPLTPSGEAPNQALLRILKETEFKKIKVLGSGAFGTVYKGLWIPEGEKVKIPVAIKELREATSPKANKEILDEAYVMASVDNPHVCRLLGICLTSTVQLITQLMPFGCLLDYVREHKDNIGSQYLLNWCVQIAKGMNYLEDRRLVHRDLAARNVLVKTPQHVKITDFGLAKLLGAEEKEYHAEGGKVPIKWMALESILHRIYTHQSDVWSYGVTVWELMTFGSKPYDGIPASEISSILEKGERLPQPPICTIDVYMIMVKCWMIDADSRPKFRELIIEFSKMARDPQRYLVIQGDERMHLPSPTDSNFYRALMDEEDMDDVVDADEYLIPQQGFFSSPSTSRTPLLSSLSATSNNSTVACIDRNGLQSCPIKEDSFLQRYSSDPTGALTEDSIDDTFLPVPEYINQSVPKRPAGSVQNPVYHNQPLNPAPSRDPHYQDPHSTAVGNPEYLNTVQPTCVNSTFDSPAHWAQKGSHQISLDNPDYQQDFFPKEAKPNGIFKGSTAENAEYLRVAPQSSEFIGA
Chain of Fibroblast growth factor 10 (Homo sapiens) (O15520 whole entry, looked up): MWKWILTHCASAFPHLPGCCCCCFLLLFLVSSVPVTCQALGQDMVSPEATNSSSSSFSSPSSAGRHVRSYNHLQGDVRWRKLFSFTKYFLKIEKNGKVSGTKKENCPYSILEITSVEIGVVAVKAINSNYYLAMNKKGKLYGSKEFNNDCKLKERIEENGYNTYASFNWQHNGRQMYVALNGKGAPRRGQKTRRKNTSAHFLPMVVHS

For `C=C[C@@H](COC(C)=O)NS(=O)(=O)c1ccc(Br)cc1`, the composite z-score in assay [1] was 0.549; in assay [2], -0.103; in [3], -0.0829; in assay [5], 0.172; in [6], 0.444; in assay [7], 0.118. The composite z-score in [8] worked out at 0.412; in [9], 0.77; in [10], 0.361. In addition, the z-score in [4] is 23.4 (active).
Turning to `NC(N)=NCc1cn(CCc2c[nH]c3ccccc23)nn1`, the composite z-score in [1] is 0.689; in assay [2], 0.0191; in assay [3], -0.865; in assay [5], 0.479; in assay [6], 1.18; in assay [7] it was 0.699. Besides, the composite z-score in assay [8] came to 1.12; in assay [9], 1.6; in [10], 0.307. In addition, the z-score in [4] was -0.443 (inactive).
For `CN(C)C(=O)[C@]1(CCC(=O)OC(C)(C)C)N=C(c2ccc(OCCCO)cc2)O[C@@H]1c1ccccc1`, the composite z-score in assay [1] is 0.11; in [2] it was 0.937; in assay [3] it was 1.01; in assay [5] it was 0.617; in assay [6], 1.11; in assay [7], -0.0133. For the same compound, the values for the composite z-score in assay [8], in assay [9] and in assay [10] were 0.011, -0.136 and 0.12, respectively. In addition, the z-score in assay [4] is -0.403 (inactive).
For `CC(C)c1ccc(NN2C(C(O)c3ccco3)C=CC3C(=O)N(c4ccccc4)C(=O)C32)cc1` (stereo not given), the composite z-score in assay [1] turned out to be 1.02; in assay [2], 0.978; in assay [3], 1.09; in assay [5], 0.783; in [6], 1.3; in assay [7], 0.0401. The composite z-score amounted to 1.22 in assay [8], 0.191 in assay [9] and 1.14 in assay [10]. The z-score in assay [4] is 0.165 (inactive).
Take `CC(C)C(CO)N1C(=O)[C@]2(C)C3C(=O)OCCC/C=C\[C@H]3OC23C=CCN(c2ccc(Cl)cc2)C(=O)[C@@H]13` (stereo not given in full): the composite z-score in assay [1] is 1.11; in assay [2], -0.095; in assay [3], 0.38; in assay [5], -0.382; in assay [6], -0.028; in assay [7], -0.599. Moreover, the composite z-score in assay [8] is -0.518; in assay [9], -0.821; in assay [10] it was 0.717. Besides, in [4], the z-score is 0.242 (inactive).
Turning to `O=C1O[C@@H](c2ccccc2)[C@@H](c2ccccc2)N2[C@@H](c3ccc(O)cc3)[C@]3(C(=O)Nc4ccc(C#CCCO)cc43)[C@@H](C(=O)NC[C@H](O)c3ccccc3)[C@H]12`, the composite z-score in [1] was -0.029; in assay [2], -0.301; in [3], 0.785; in [5], -1.01; in assay [6] it was -0.375; in assay [7] it was -0.637. In addition, the composite z-score was -0.802 in assay [8], -1.26 in [9] and -0.926 in [10]. Further, in assay [4], the z-score was 0.0041 (inactive).
Take `Cc1ccc(F)cc1S(=O)(=O)N[C@@H]1CCN(Cc2ccc(Oc3ccccc3)cc2)C1`: the composite z-score in assay [1] is 0.499; in assay [2], -0.392; in [3] it was -0.38; in assay [5], 0.271; in [6] it was -0.632; in assay [7], -0.0463. In addition, the composite z-score worked out at 0.626 in [8], 0.47 in assay [9] and 0.192 in [10]. Moreover, the z-score in assay [4] was 1.25 (inactive).
Consider `COCCOC(=O)N1C(=O)[C@@]2(c3cc(C#CC4(O)CCCCCC4)ccc31)[C@H](c1ccccc1OCCO)N1[C@H](c3ccccc3)[C@H](c3ccccc3)OC(=O)[C@H]1[C@@H]2C(N)=O`, for which the composite z-score turned out to be 0.651 in [1]; 0.255 in assay [2]; 0.0813 in assay [3]; 0.804 in assay [5]; 1.28 in [6]; 0.442 in assay [7]. The composite z-score in assay [8] is 1.14; in [9], 1.06; in assay [10], -0.132. Moreover, in assay [4], the z-score is -0.349 (inactive).
Turning to `COc1ccc(C(O)C2C=CC3C(=O)N(c4ccccc4)C(=O)C3N2Nc2ccccc2)cc1OCc1ccccc1` (stereo not given), the composite z-score in assay [1] was 0.964; in [2], 0.294; in [3], 0.77; in assay [5], 1.21; in assay [6] it was 1.29; in [7] it was -0.0831. The composite z-score in [8] is 1.29; in assay [9], -0.0662; in [10], 0.726. Further, the z-score in [4] is 0.161 (inactive).
For the compound `C=CCN1C(=O)[C@@]2(O[C@@H](CCn3cc([C@H](O)c4ccccc4)nn3)[C@H]([Si](C)(C)c3ccc(OC)cc3)[C@H]2C)c2ccccc21`, the composite z-score is 1.52 in [1]; -0.0203 in assay [2]; 0.0047 in [3]; 0.756 in [5]; 0.658 in assay [6]; 0.32 in assay [7]. The composite z-score in [8] is 1.19; in assay [9], 0.694; in [10], 0.0239. Moreover, the z-score in [4] was -0.56 (inactive).
With `COCCOC(=O)N1C(=O)[C@@]2(c3cc(C#CC4=CCCCC4)ccc31)[C@H](C(=O)N1CCN(c3ncccn3)CC1)[C@H]1C(=O)O[C@H](c3ccccc3)[C@H](c3ccccc3)N1[C@@H]2c1ccc(O)cc1`, the composite z-score in assay [1] was 0.827; in [2], 0.646; in assay [3] it was 0.509; in assay [5], 0.664; in assay [6] it was 1.27; in [7], 0.466. For the same compound, the values for the composite z-score in assay [8], in assay [9] and in assay [10] were 1.14, 0.496 and 0.275, respectively. Besides, in assay [4], the z-score was 0.345 (inactive).
Regarding `CCOC(=O)C1=CC[C@@H](c2cc(Cl)ccc2Cl)N(S(=O)(=O)c2ccc(C)cc2)[C@H]1c1ccc(OC)cc1`, the composite z-score is 0.391 in [1]; 0.987 in [2]; 1.13 in [3]; 0.462 in [5]; -0.239 in assay [6]; -0.36 in assay [7]. For the same compound, the composite z-score is -0.0732 in [8], -0.295 in assay [9] and 1.56 in assay [10]. Moreover, the z-score in [4] was -0.381 (inactive).
For the compound `CCOC(=O)C1=CC[C@@H](c2ccccc2)N(S(=O)(=O)c2ccc(C)cc2)C1`, the composite z-score in assay [1] is 0.243; in assay [2], 0.617; in assay [3] it was 0.931; in assay [5], -0.0077; in assay [6], 0.121; in [7], 0.0223. The composite z-score in assay [8] was 0.36; in [9], 0.107; in assay [10], 1.29. For the same compound, the z-score in assay [4] is 0.259 (inactive).
As for `CC1CC/C=C\[C@H]2OC34C=CCN(c5ccc6ccccc6c5)C(=O)[C@H]3N(C(CO)C(C)C)C(=O)[C@@H]4C2C(=O)O1` (stereo not given in full), the composite z-score was 0.675 in assay [1]; -0.305 in assay [2]; 0.623 in [3]; -0.209 in assay [5]; -0.176 in assay [6]; -0.56 in [7]. Besides, the composite z-score was -0.163 in assay [8], -0.495 in [9] and 1.2 in assay [10]. Also, the z-score in [4] is 6.6e-05 (inactive).
`CCCC=C(CCC)[C@@H](NP(=O)(c1ccccc1)c1ccccc1)c1ccc(C(F)(F)F)cc1`: the composite z-score in [1] was -1.78; in assay [2], 0.578; in assay [3] it was 0.333; in assay [5], 0.0142; in [6], 0.734; in [7] it was -0.0267. In addition, the composite z-score in assay [8] is -0.354; in [9] it was -0.15; in [10], 0.589. In assay [4], the z-score was -0.139 (inactive).
